Experimental data taken from the supplement of paper PMC11172423.
A number with no mark means an inactive call.

Each compound was assayed on Madurella mycetomatis MM55 (assay: growth relative to untreated control; higher = less inhibition, active = 20 or less). Conditions: 25 µM.
Experimental: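 Hyphal fragments of M. mycetomatis MM55 or F. senegalensis CBS197.79 in RPMI 1640/MOPS were exposed to each MMV COVID Box or Global Health Priority Box compound at 100 or 25 µM for 7 days at 37 °C. Viability was read with MTS (490 nm, M. mycetomatis) or resazurin (600 nm, F. senegalensis), background-corrected with a medium-only control and expressed as % growth relative to the untreated growth control. Inhibition of more than 80% was taken as growth inhibition.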

Row | Compound | growth
1 | CCCCOC(=O)c1c(C)cnc2ccccc12 | 86.7%
2 | Cc1cc(C)c2cc(C(=O)N[C@@H](C)c3ccccc3)[nH]c2c1 | 7.91% (active)
3 | CCCCN(CCCC)CC(O)c1cc(Cl)cc2c1-c1ccc(Cl)cc1/C2=C/c1ccc(Cl)cc1 (stereo not given) | 107%
4 | CN1CCC(Oc2nc(Nc3ccccc3)nc3[nH]cc(-c4cnn(C)c4)c23)CC1 | 78.3%
5 | O=C(Nc1cccc(-c2cc3nc(Nc4ccc(N5CCOCC5)cc4)ncc3[nH]2)c1)C1CC1 | 78.9%
6 | Cc1cnc2nc(NC3COc4ccc(F)cc43)nc(NC3CCC4(CCCC4)CC3)c2c1 (stereo not given) | 73.6%
7 | Cn1ccnc1SCC(=O)Nc1ccc(C(=O)Nc2ncccc2O)cc1 | 102%
8 | N=C(N)Nc1ccc(C(=O)Oc2ccc3cc(C(=N)N)ccc3c2)cc1 | 79.9%
9 | CNc1ccc2cc(NC(=O)c3ccc(C(F)(F)F)c(Cl)c3)ccc2n1 | 6.89% (active)
10 | CC(N)CCn1c(Nc2cc(Cl)cc(C(F)(F)F)c2)nc2cnc(NC3CCCC3)nc21 (stereo not given) | 11.2% (active)
11 | Cc1cc(OCCN2CCOCC2)nn1-c1ccc2ccccc2c1 | 85.8%
12 | CCN(CC)Cc1cc(Nc2ccnc3cc(Cl)ccc23)ccc1O | 81.3%
13 | COC(=O)N[C@H](C(=O)N1CCC[C@H]1c1ncc(-c2ccc(-c3ccc(-c4cnc([C@@H]5CCCN5C(=O)[C@@H](NC(=O)OC)C(C)C)[nH]4)cc3)cc2)[nH]1)C(C)C | 82.5%
14 | NC(=O)c1nc(F)cnc1O | 83.1%
15 | COc1cccc2c1C(=O)c1c(O)c3c(c(O)c1C2=O)C[C@@](O)(C(=O)CO)C[C@@H]3O[C@H]1C[C@H](N)[C@H](O)[C@H](C)O1 | 116%
16 | CCN(CC)CCOc1ccc(C(O)(Cc2ccc(Cl)cc2)c2ccc(C)cc2)cc1 (stereo not given) | 3.26% (active)
17 | COC(=O)[C@@]1(c2ccc(C)cc2)C[C@H]1CN1CCC(O)(c2ccccc2)CC1 | 77.2%
18 | Cc1ccc(C)c2sc(N(CCCn3ccnc3)C(=O)c3ccco3)nc12 | 5.97% (active)
19 | O=C(Nc1ncccc1O)c1ccc(N2CCOCC2)nc1 | 92.8%
20 | CCS(=O)(=O)N1CC(CC#N)(n2cc(-c3ncnc4[nH]ccc34)cn2)C1 | 94.3%

Same assay, conditions: 100 µM

Row | Compound | growth
21 | CCCCOC(=O)c1c(C)cnc2ccccc12 | 141%
22 | Cc1cc(C)c2cc(C(=O)N[C@@H](C)c3ccccc3)[nH]c2c1 | 69.4%
23 | CCCCN(CCCC)CC(O)c1cc(Cl)cc2c1-c1ccc(Cl)cc1/C2=C/c1ccc(Cl)cc1 (stereo not given) | 87.9%
24 | CN1CCC(Oc2nc(Nc3ccccc3)nc3[nH]cc(-c4cnn(C)c4)c23)CC1 | 17.9% (active)
25 | O=C(Nc1cccc(-c2cc3nc(Nc4ccc(N5CCOCC5)cc4)ncc3[nH]2)c1)C1CC1 | 72.6%
26 | Cc1cnc2nc(NC3COc4ccc(F)cc43)nc(NC3CCC4(CCCC4)CC3)c2c1 (stereo not given) | 38.8%
27 | Cn1ccnc1SCC(=O)Nc1ccc(C(=O)Nc2ncccc2O)cc1 | 64.9%
28 | N=C(N)Nc1ccc(C(=O)Oc2ccc3cc(C(=N)N)ccc3c2)cc1 | 72.3%
29 | CNc1ccc2cc(NC(=O)c3ccc(C(F)(F)F)c(Cl)c3)ccc2n1 | 77.4%
30 | CC(N)CCn1c(Nc2cc(Cl)cc(C(F)(F)F)c2)nc2cnc(NC3CCCC3)nc21 (stereo not given) | 7.25% (active)
31 | Cc1cc(OCCN2CCOCC2)nn1-c1ccc2ccccc2c1 | 65%
32 | CCN(CC)Cc1cc(Nc2ccnc3cc(Cl)ccc23)ccc1O | 43.4%
33 | COC(=O)N[C@H](C(=O)N1CCC[C@H]1c1ncc(-c2ccc(-c3ccc(-c4cnc([C@@H]5CCCN5C(=O)[C@@H](NC(=O)OC)C(C)C)[nH]4)cc3)cc2)[nH]1)C(C)C | 85.6%
34 | NC(=O)c1nc(F)cnc1O | 84.1%
35 | COc1cccc2c1C(=O)c1c(O)c3c(c(O)c1C2=O)C[C@@](O)(C(=O)CO)C[C@@H]3O[C@H]1C[C@H](N)[C@H](O)[C@H](C)O1 | 72.5%
36 | CCN(CC)CCOc1ccc(C(O)(Cc2ccc(Cl)cc2)c2ccc(C)cc2)cc1 (stereo not given) | 3.33% (active)
37 | COC(=O)[C@@]1(c2ccc(C)cc2)C[C@H]1CN1CCC(O)(c2ccccc2)CC1 | 72.2%
38 | Cc1ccc(C)c2sc(N(CCCn3ccnc3)C(=O)c3ccco3)nc12 | 7.8% (active)
39 | O=C(Nc1ncccc1O)c1ccc(N2CCOCC2)nc1 | 95.8%
40 | CCS(=O)(=O)N1CC(CC#N)(n2cc(-c3ncnc4[nH]ccc34)cn2)C1 | 80.3%
